Reference: PubChem BioAssay (NCI)
Compounds without any hit were thinned out: in the full panel of roughly 83,000, 20% have a hit.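 For each line, cells grew in 96-well plates with the test compound present at a single concentration for 48 hours.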 Values without a mark were called inactive. Calls of active or inactive are those of the source.

Test system: CCRF-CEM leukemia
Test: NCI-60 one-dose screen, 48 h (100 = growth as untreated, 0 = no growth, -100 = all killed)
Conditions: 10 µM unless noted
Protocol: Growth inhibition of the CCRF-CEM human tumor cell line is measured as a screen for anti-cancer activity. Cells are grown in 96 well plates and exposed to the test compound for 48 hours. Compounds are tested at a single concentration, which is 10^-5 M for most compounds. The reported endpoint is percent growth (GI% or GIPRCNT), where numbers from 0 - 100% represent growth inhibition, and numbers from -100% - 0 represent cell death. For example, a value of 40 represents 60% growth inhibition. A value of 0 means no net growth occurred over the course of the experiment. A value of -40 indicates 40% of cells at the beginning of the experiment died by the end of the experiment. A value of -100 means all cells are dead at the end of the experiment.
NCI-60 Human Tumor Cell Lines Screen was performed using the standard one-dose NCI protocol, which is described in more detail at https://dtp.cancer.gov/discovery_development/nci-60/default.htm.
Compounds with GIPRCNT values below 10 were considered active. Activity score was based on GIPRCNT using the following formula: […]
Score is 0 for GIPRCNT values of 100 or above, 50 for GIPRCNT values of 0, and 100 for GIPRCNT values of -100.

Structure (SMILES)	growth
COc1ccc(C(=O)/C=C/c2ccc(OCc3ccccc3)c(OC)c2)cc1OC	17.4%
NC(=S)N/N=C(/c1ccccc1)c1ccccc1N	60.2%
CCN(CC)CCCC(C)Nc1cc(-c2cccc(OC(F)(F)F)c2)nc2ccc(N3CCCC3)cc12 (stereo not given)	-22.4% (active)
CC(Oc1ccc(C(=O)NS(=O)(=O)C(C)(C)C)cc1C(F)(F)F)c1ccc(Oc2ccccc2)cn1 (stereo not given)	74.1%
CC(C)(O)C1CCCN1C(=O)c1ccccc1I (stereo not given)	41.1%
Cc1n[nH]c(C)c1-c1c(C)n[nH]c1C	12.3%
CC(=O)OC1CCC2(C)C(CCC3C4CC=C(C(C)=O)C4(C)OC(=O)CC32)C1 (stereo not given)	-27.5% (active)
CC1=NNC(=O)C1CCC(=O)N/N=C(\C)c1ccc2ccccc2c1 (stereo not given)	105%
COc1ccc(C(=O)c2cc(C)c(OC)c(C)c2)c(OC)c1N(C(=O)C(Cl)Cl)C(=O)C(Cl)Cl	10.7%
CC(=O)N1N=C(c2cccc(Nc3ccncc3)c2)CC1c1ccc2c(c1)OCO2 (stereo not given)	81.2%
NC(=O)c1ncn(C2OC(CO)C(O)C2O)n1 (stereo not given)	67.1%
O=S(=O)(NCCCNc1nccc(-c2c(-c3cccc(O)c3)nc3occn23)n1)c1ccc(F)cc1	89%
COc1cc2nc(-c3ccc(C(F)(F)F)cc3)cc(OCCN3CCCC3)c2cc1OC	77.8%
[2H]C1([2H])NC([2H])([2H])C([2H])([2H])N(c2ccc(Nc3ncc4cc(C(=O)N(C)C)n(C5CCCC5)c4n3)nc2)C1([2H])[2H]	54.1%
CN(C)c1ccc(-c2c(C#N)c(N)n3nc(N)c(C#N)c3c2C#N)cc1	94%
O=c1nc2n(nc1/C=C/c1ccco1)CC(c1ccc(Cl)cc1)=NN2	98%
COc1ccc2c(c1)OC1=C(C(=O)OC1)C2c1cc(OC)c(OC)c(OC)c1 (stereo not given)	13.8%
Clc1cc(Cl)cc(N2N=C(c3cccc(Nc4ccncc4)c3)CC2c2ccc(Br)cc2)c1 (stereo not given)	-12.9% (active)
Clc1ccc(C2CC(c3cccc(Nc4ccncc4)c3)=NN2c2ccc(Cl)cc2)cc1 (stereo not given)	2.88% (active)
COc1cc2c(cc1[N+](=O)[O-])-c1ccc([N+](=O)[O-])cc1/C2=N/NC(N)=S	56.6%

Structure (SMILES)	growth
C=C1C(=O)O[C@H]2[C@H]1CC/C(COC(=O)CCCc1c[nH]c3ccccc13)=C\CC[C@@]1(C)O[C@@H]21	1.43% (active)
CCCCCCCCOc1ccc(/C=N/Nc2cc(C)nc3ccc(Cl)cc23)cc1	2.23% (active)
COc1ccc(/C(=C\c2ccccc2)C(=O)O)cc1OC	117%
FC(F)(F)c1cccc(Nc2ccccc2)c1	109%
c1ccc(CCSc2ncnc3nc[nH]c23)cc1	92.6%
N#CSCC1CC(O)(c2ccccc2)C(c2ccccc2)C(c2ccc(F)cc2)O1 (stereo not given)	12.2%
Clc1cc(Cl)cc(N2N=C(c3cccc(Nc4ccncc4)c3)CC2c2ccc3c(c2)OCO3)c1 (stereo not given)	-1.31% (active)
CCCCCCCCCCCCCCCCCCOc1ccccc1N	11%
CN1CCCC1=Nc1ccccc1	105%
C=C1C(=O)O[C@H]2[C@H]1CC/C(CNC(=O)/C=C/c1ccccc1F)=C\CC[C@@]1(C)O[C@@H]21	-0.259% (active)
O=c1[nH]c2c(s1)CCCC2CN1CCCCC1 (stereo not given)	109%
COc1ccc(-c2nc(N/N=C/c3cccc(Br)c3)nc(N3CCOCC3)c2C#N)cc1	35.6%
COc1cc(NCCN(CC(C)C)C2CCCC2)c2ncccc2c1	121%
Clc1ccc(N2N=C(c3cccc(Nc4ccncc4)c3)CC2c2ccc3c(c2)OCO3)cc1 (stereo not given)	5.74% (active)
CCOC(=O)c1c(SC)nn(-c2cc(=O)[nH]c3ccc(Br)cc23)c1N	111%
S=c1[nH]cccc1-c1nnc2n1Nc1nc3ccccc3cc1CS2	105%
CC(=O)c1c(C)[nH]c(-c2nc3ccc(N4CCN(C)CC4)cc3[nH]2)c1-c1ccccc1	49.1%
CC(=O)c1c[nH]c2ccc(-c3ccnc(Nc4ccc(NC(=O)C5CCCC5)c(CN5CCOCC5)c4)n3)cc12	-11.5% (active)
CC(O)(CO)c1ccccc1 (stereo not given)	113%
O=C1NC(=S)NC(=O)C1=Cc1cccc(C=C2C(=O)NC(=S)NC2=O)c1	99.3%
